# Data taken from PubChem BioAssay.
# “And” between values parts separate entries of the source, which are not always exact repeats. Equal values may be shown once. The source made the active and inactive calls.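 How the source made its calls, unless noted: active means inhibition at or above 50% relative to wild type and mutant plate controls; inactive means inhibition below 50%.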
# Legend:
# [1] = inhibitors of E-selectin induction by TNFa, primary screen, imaging, HUVEC, immunofluorescence, MLSMR starter and 10KST1 sets (AID 487;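 active means visually confirmed hit in the image check and inhibition above 20%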;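 on inhibition: signal is fraction of cell area covered by stained E-selectin grains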;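 on nuclei count: 100% = median nuclei count of all wells on the same plate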); details: HUVEC TNFalpha-induced E-selectin immunofluorescence imaging, at 2 µM; inhibition: stronger effect = higher value; nuclei count: measured here: cell number, toxicity
# [2] = DUSP6 inhibitors restoring Erk phosphorylation by chemical complementation, primary imaging in DUSP6-transfected HeLa (AID 609;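 active means compounds giving at least 50% inhibition in the cell-based MKP-3 phosphatase rescue imaging test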;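 on inhibition: phospho-Erk level distribution per well compared with pooled transfected vehicle control wells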); details: HeLa MKP-3 transfected, phospho-Erk imaging KS statistic, at 10 µM, cells stimulated with TPA for 15 min
# [3] = target: Dual specificity protein phosphatase 6 (Homo sapiens) (UniProt Q16828); experiment: as above; details: HeLa MKP-3 transfected, phospho-Erk imaging KS statistic; at 10 µM; stronger effect = higher value; cells stimulated with TPA for 15 min
# Chain of Dual specificity protein phosphatase 6 (Homo sapiens) (Q16828 whole entry, looked up): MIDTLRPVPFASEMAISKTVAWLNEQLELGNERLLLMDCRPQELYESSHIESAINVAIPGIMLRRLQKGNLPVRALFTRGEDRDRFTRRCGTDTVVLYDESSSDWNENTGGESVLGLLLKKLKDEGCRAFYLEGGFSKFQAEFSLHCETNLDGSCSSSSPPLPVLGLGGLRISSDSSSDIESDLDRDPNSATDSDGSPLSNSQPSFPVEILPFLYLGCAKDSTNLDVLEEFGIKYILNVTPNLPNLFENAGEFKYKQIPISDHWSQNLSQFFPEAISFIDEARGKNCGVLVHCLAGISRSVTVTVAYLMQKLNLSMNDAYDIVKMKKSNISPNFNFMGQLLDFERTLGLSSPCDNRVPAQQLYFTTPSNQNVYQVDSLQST
# [4] = target: Voltage-gated potassium channel subunit beta-2 (Rattus norvegicus) (UniProt P62483); experiment: KvBeta enzyme negative modulators, primary screen, biochemical, NADPH fluorescence (AID 622;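 active means fluorescence slope higher than the sample average by over 3 SD, cut at about -0.22 in these data, passing the limit was not always enough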;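 further: slope of raw intensity against log time taken from 70 to 1610 s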); details: recombinant KvBeta, 4-cyanobenzaldehyde reduction, at 10 µM, stronger effect = higher value
# Chain of Voltage-gated potassium channel subunit beta-2 (Rattus norvegicus) (P62483 whole entry, looked up): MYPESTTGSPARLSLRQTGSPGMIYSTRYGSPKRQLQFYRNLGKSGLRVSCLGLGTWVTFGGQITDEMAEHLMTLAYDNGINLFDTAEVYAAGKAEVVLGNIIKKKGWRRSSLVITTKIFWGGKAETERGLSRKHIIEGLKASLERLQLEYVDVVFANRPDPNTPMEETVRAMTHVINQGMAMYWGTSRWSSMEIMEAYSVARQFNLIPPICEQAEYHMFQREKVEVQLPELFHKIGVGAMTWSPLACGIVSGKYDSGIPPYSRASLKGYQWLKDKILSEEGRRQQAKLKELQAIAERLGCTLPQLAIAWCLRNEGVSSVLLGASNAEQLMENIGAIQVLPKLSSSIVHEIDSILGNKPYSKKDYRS
# [5] = target: Voltage-gated potassium channel subunit beta-2 (Rattus norvegicus) (UniProt P62483); experiment: KvBeta positive modulators, primary screen, biochemical, NADPH fluorescence (AID 623;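 active means NADPH fluorescence slope more negative than the mean of all samples by about 3 SD, 99.7% confidence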;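 further: fluorescence intensity change per second fitted from 20 to 320 s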); details: Recombinant KvBeta, NADPH fluorescence decrease slope, 10 min; at 10 µM; stronger effect = lower value
# [6] = target: Muscarinic acetylcholine receptor M4 (Homo sapiens) (UniProt P08173); experiment: compounds altering M4/GIRK thallium flux, either direction, primary screen, M4 allosteric agonist project, cell-based, HEK293 M4/GIRK, BTC-AM (AID 625;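 active means fluorescence slope after compound addition differing from the mean of all tested samples at 99.7% confidence, mostly higher but some lower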;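 further: thallium influx through GIRK channels coupled to M4 in HEK293 cells with BTC-AM dye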); details: at 10 µM, actives lie on both sides
# Chain of Muscarinic acetylcholine receptor M4 (Homo sapiens) (P08173 whole entry, looked up): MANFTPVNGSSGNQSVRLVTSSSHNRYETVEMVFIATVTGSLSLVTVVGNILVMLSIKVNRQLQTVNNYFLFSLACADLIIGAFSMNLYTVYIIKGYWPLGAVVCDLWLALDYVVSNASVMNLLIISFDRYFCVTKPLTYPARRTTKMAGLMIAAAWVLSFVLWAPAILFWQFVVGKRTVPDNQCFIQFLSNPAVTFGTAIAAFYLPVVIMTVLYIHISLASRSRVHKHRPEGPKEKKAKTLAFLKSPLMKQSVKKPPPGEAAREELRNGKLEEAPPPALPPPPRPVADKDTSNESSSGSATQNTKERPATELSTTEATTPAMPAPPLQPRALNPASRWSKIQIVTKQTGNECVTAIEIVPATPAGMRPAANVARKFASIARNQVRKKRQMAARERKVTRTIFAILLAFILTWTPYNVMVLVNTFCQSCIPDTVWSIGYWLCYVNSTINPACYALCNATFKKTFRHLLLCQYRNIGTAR
# [7] = inhibitors of larval lipid processing in zebrafish, primary screen, whole organism, PED6 fluorescence, gall bladder and intestine (AID 686;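 active means a full or partial loss of lipid-probe fluorescence in the fish gall bladder, intestine or both, judged by eye; inactive means no fluorescence loss, or compound toxic to the fish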;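 further: larvae 5 to 7 days old with five fish per well; signal comes from phospholipase A2 cleavage of quenched PED6 carried via bile; overnight exposure to compound and PED6 before scoring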); details: Zebrafish larvae PED6 lipid processing, fluorescence scoring; screened at 20 µM (by protocol)
# [8] = inhibitors of Chlamydomonas gravitaxis, primary screen, whole organism, Chlamydomonas reinhardtii, WT vs cilia-less mutant, absorbance, 96-well (AID 463189); details: OD600 absorbance, 2 days, at 10 µM, stronger effect = higher value;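 further: 0% = wild type cc124 cells in DMSO and 100% = ciliumless bld1 mutant cells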
# [9] = target: Alpha-2C adrenergic receptor (Homo sapiens) (UniProt P18825); experiment: modulators of alpha2C/GIRK thallium flux, primary screen, cell-based, HEK293 alpha2C/GIRK1/2 (AID 624;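 active means fluorescence slope after compound addition differing from the mean of all screened samples at 99.7% confidence, in either direction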;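 further: slope of fluorescence ratio to pre-addition baseline per second over 15 to 24 s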); details: thallium flux BTC fluorescence, at 10 µM, actives lie on both sides
# Chain of Alpha-2C adrenergic receptor (Homo sapiens) (P18825 whole entry, looked up): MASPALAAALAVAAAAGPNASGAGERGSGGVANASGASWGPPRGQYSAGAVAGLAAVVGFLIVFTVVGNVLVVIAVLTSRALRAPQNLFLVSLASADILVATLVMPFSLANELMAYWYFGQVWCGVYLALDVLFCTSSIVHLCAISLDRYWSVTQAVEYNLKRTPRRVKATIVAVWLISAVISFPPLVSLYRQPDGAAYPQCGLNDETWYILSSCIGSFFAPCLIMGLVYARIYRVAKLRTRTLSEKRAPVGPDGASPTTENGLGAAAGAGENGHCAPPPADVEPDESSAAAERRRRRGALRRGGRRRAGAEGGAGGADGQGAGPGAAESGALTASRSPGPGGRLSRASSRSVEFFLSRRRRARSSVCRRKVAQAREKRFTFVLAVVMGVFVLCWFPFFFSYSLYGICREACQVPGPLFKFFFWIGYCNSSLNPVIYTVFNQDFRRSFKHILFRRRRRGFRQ
# [10] = inhibitors of mutant huntingtin aggregation, primary screen, imaging, exon1htt(103Q)mCFP cells, high-content imaging (AID 483;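 active means visual image review flags a hit and inhibition of aggregation exceeds 20%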;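 further: compound exposure lasted 3 days before fixation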;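 on nuclei count: percent of the per-plate median nuclei count of sample wells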); details: exon1htt(103Q)mCFP cell line, aggregate imaging, at 2 µM; inhibition of aggregation: stronger effect = higher value; nuclei count: measured here: cell count, toxicity
# [11] = inhibitors of Sendai virus-induced IRF3 signaling, primary screen, TLR/RLR signaling modifier project, cell-based, Sendai virus stimulus, luciferase, 10K MLSCN set (AID 602276;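 active means inhibition at or above 50% at 10 µM; inactive means inhibition below 50%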;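 further: firefly luciferase from ISG56 promoter only with Renilla not read in this screen; 0% = Sendai virus plus DMSO and 100% = medium plus DMSO without virus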); details: HEK293 RL24 IRF3 luciferase reporter, at 10 µM, stronger effect = higher value
# [12] = inhibitors of poly I:C-induced TLR3 signaling, primary screen, cell-based, poly I:C stimulus, luciferase, 10K MLSCN set (AID 602277;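 active means inhibition of the reporter signal at or above 50%; inactive means inhibition below 50%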); details: HEK293-TLR3 RL24 IRF3 luciferase reporter, at 10 µM, stronger effect = higher value
# [13] = measured here: cell density z-score
# [14] = measured here: nuclear c-Myc green intensity z-score
# [15] = measured here: nuclear pErk red intensity z-score, stronger effect = higher value
SMILES,inhibition [1],nuclei count [1],"z-score [2, 13]","z-score [2, 14]","z-score [2, 15]",inhibition [3],fluorescence slope [4],NADPH fluorescence slope [5],fluorescence slope [6],outcome [7],inhibition [8],slope [9],inhibition of aggregation [10],nuclei count [10],inhibition [11],inhibition [12]
Cc1cc(C)n(C(=O)CNC(=O)c2ccc3c(c2)OCCO3)n1,-96.3% (inactive),162%,1.78,-0.668,-1.28,18.9% (inactive),-0.374 (inactive),-5.5e-05 (inactive),0.00504 (inactive),inactive,12.4% (inactive),,,,,
COc1ccc(CSc2nnc(C)n2N)cc1Br,-82.3% (inactive),182%,1.41,-2.02,0.078,13.2% (inactive),-0.395 (inactive),-5.4e-05 (inactive),0.00742 (inactive),inactive,5.58% (inactive),,,,,
COc1ccc(OCC(=O)OCCN(C)C)cc1,-159% (inactive),170%,-1.95,-1.2,-0.272,-10.6% (inactive),-0.383 (inactive),-2.2e-05 (inactive),,inactive,6.76% (inactive),0.00493 (inactive),,,,
Cc1cc(C)n(C(=O)CNC(=O)c2cccs2)n1,-109% (inactive),182%,0.591,-1.67,-0.663,7.48% (inactive),-0.404 (inactive),-3.1e-05 (inactive),0.00505 (inactive),inactive,16.6% (inactive),,,,,
NC(N)=Nc1nc(CSCC/C(N)=N/S(N)(=O)=O)cs1,-48.3% (inactive),116%,-1.28,1.78,-1.37,16.8% (inactive),,,,inactive,2.23% (inactive) and -8.71% (inactive),0.00523 (inactive),0.8% (inactive),101%,13.5% (inactive),42.5% (inactive)
Cc1c(C(=O)O)sc(=S)n1-c1ccccc1,-33.5% (inactive),141%,0.701,-0.0654,0.165,20.8% (inactive),-0.372 (inactive),-3.1e-05 (inactive),0.0076 (inactive),inactive,12.3% (inactive),,,,,
CCOC(=O)c1ccc(CSc2ncn[nH]2)o1,-61.8% (inactive),156%,0.633,-0.893,-0.304,17% (inactive),-0.407 (inactive),-3.4e-05 (inactive),0.00583 (inactive),inactive,10.3% (inactive),,,,,
COc1ccc([C@@H]2Sc3ccccc3N(CCN(C)C)C(=O)[C@@H]2OC(C)=O)cc1,-27.1% (inactive),104%,0.794,-1.47,0.473,-4.44% (inactive),-0.507 (inactive),-7.4e-05 (inactive),,inactive,4.06% (inactive) and -15.6% (inactive),0.00609 (inactive),,,16.3% (inactive),35.5% (inactive)
CC(=O)O[C@@]12CO[C@@H]1C[C@H](O)[C@@]1(C)C(=O)[C@H](O)C3=C(C)[C@@H](OC(=O)[C@H](O)[C@@H](NC(=O)OC(C)(C)C)c4ccccc4)C[C@](O)([C@@H](OC(=O)c4ccccc4)[C@H]21)C3(C)C,,,-1.36,0.683,1.58,-9.66% (inactive),-0.48 (inactive),-5.5e-05 (inactive),,inactive,22.5% (inactive),0.00555 (inactive),-77% (inactive),4.4%,37.7% (inactive),38.9% (inactive)
CCN(CC)CCNC(=O)c1ccc(N)cc1,-57.1% (inactive),133%,1.09,-0.602,-0.833,3.59% (inactive),-0.52 (inactive),-0.000102 (inactive),,inactive,3.94% (inactive) and 1.02% (inactive),0.00563 (inactive),,,-2.32% (inactive),3.63% (inactive)
COc1ccc(Cn2ccnc2)cc1Br,-47% (inactive),141%,-0.527,1.89,-0.19,18.9% (inactive),-0.302 (inactive),1.1e-06 (inactive),0.00733 (inactive),inactive,109% (active),,,,,
Cc1nnc(NS(=O)(=O)c2ccc(N)cc2)s1,-81.2% (inactive),125%,0.0804,0.446,0.118,19% (inactive),-0.526 (inactive),-3.2e-05 (inactive),,inactive,-0.666% (inactive),0.00418 (inactive),,,-4.22% (inactive),-8.79% (inactive)
COc1ccc(C(=O)N2CCCC(c3ccccc3)C2)cc1 (stereo unspecified),-91.1% (inactive),167%,-0.133,0.389,0.742,-7.79% (inactive),-0.406 (inactive),-4.3e-05 (inactive),0.00466 (inactive),inactive,8.1% (inactive),,,,,
CC[C@]1(O)C[C@@H]2CN(CCc3c([nH]c4ccccc34)[C@@](C(=O)OC)(c3cc4c(cc3OC)N(C)[C@H]3[C@@](O)(C(=O)OC)[C@H](OC(C)=O)[C@]5(CC)C=CCN6CC[C@]43[C@@H]65)C2)C1,-205% (inactive),78%,-0.32,-0.704,1.1,-12.3% (inactive),-0.495 (inactive),-2.5e-05 (inactive),,inactive,-7.31% (inactive),0.00463 (inactive),,,23.8% (inactive),90.5% (active)
